Measurements published in PubChem BioAssay (NCI).
This is part of a sample that, as a whole, favours compounds with a hit. Of some 83,000 tested, about 20% had one in any assay.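 How to read the values: 0–100, growth inhibition (40 = 60% inhibited); 0, no net growth; -100 to 0, cell death (-40 = 40% of starting cells died; -100 = all dead).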 Values without a mark were called inactive. Active and inactive are the calls of the source. The calls were made as follows: active = growth percent below 10; inactive = the rest.

These molecules were tested on CAKI-1 renal (assay: NCI-60 one-dose screen, 48 h (100 = growth as untreated, 0 = no growth, -100 = all killed)). Conditions: 10 µM unless noted.
In the case of `CC(C)OC1=C(Cl)C(=O)c2ccccc2C1=O`, the growth is reported as 106%. In the case of `CS(=O)(=O)Nc1cccc(C(=O)NCc2ccc(N3CCOCC3)cc2)c1`, the growth is reported as 101%. `COc1ccc(S(=O)(=O)ON=C2C=C(C)C(=O)C(C)=C2)cc1` was tested, and the growth was 61.6%. `CCOC(=O)c1c(Cl)c2c(n1Cc1cc(OC)cc(OC)c1)-c1oncc1CCC2` was tested, and the growth was 31.3%. For `NC(=S)N/N=C1\c2ccccc2-c2c(F)c(F)c(F)c(F)c21`, the growth was 78.3%. With `N#Cc1c(O)c2c(c(O)c1C#N)C(=O)c1ccccc1C2=O` the growth was 85.7%. `COc1cc(/C=C/C(=O)CC(=O)/C=C/c2cc(Br)c(OC)c(OC)c2)cc(Br)c1OC` showed a growth of 105%. `CCN1CCN(c2ccc(Nc3ncc4ccc5ncn(C(C)C)c5c4n3)nc2)CC1` was tested, and the growth was -10.7% (active). With `Nc1nc2c(s1)CCc1c-2c(Br)n(Cc2ccccc2)c1Br` the growth was 81.5%. Molecule `O=c1onc(-c2ccccc2)c2ccccc12` has a growth of 98.5%. `CCCCCn1c(=N)n(CC(O)COc2cccc(C)c2)c2ccccc21` (stereo not given) was tested, and the growth was 7.06% (active). In the case of `COc1ccc(-c2nn(-c3ccc(NC(=O)c4ccc(Cl)c(Cl)c4)cc3)cc2-c2ccncc2)cc1Cl`, the growth is reported as -13.7% (active). For `CCC(C)Oc1cc(/C=N/NC(=O)c2cnn3c2NC(c2ccccc2)C3)ccc1OC` (stereo not given), the growth was 35.9%. In the case of `COc1cccc(OC)c1OC(=O)c1ccccc1`, the growth is reported as 88.4%. For `C=C[C@H]1C[C@@H]2C[C@@H]3[C@H]4C/C=C\C(=O)NCCCC5NC(=O)C(=C(O)/C=C/[C@@H]4CC(=O)[C@H]3[C@@H]2[C@H]1C)C5=O` (stereo not given in full), the growth was 29%.
